The values below come from PubChem BioAssay (NCI).

Holding throughout (assay): NCI-60 one-dose screen, 48 h (100 = growth as untreated, 0 = no growth, -100 = all killed)
The subject of one assay is BT-549 breast. As to conditions: 10 µM.
The test system of the next assay is MDA-MB-435 melanoma. As to conditions: 10 µM.
The test system of the next assay is SW-620 colon. As to conditions: 10 µM.
For the next assay, the system named is MCF7 breast.
The test system of the next assay is HCT-116 colon. As to conditions: 10 µM.
A further assay deals with HCC-2998 colon. As to conditions: 10 µM.
For another assay, the system named is KM12 colon. As to conditions: 10 µM.
In the next assay the test system is T-47D breast. As to conditions: 10 µM.

Compounds without any hit were thinned out: in the full panel of roughly 83,000, 20% have a hit.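 Growth was measured after 48 h exposure to one concentration of compound in 96-well plates. Values under 10 count as active.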 A number with no mark means an inactive call. Calls of active or inactive are those of the source.

As for `C=C1CC/C=C(\C)C(=O)C[C@@H]2[C@@H]1CC2(C)C`, the growth is 105% in the assay on BT-549 breast; 115% with MDA-MB-435 melanoma; 119% with SW-620 colon; 101% with MCF7 breast (10 µM); -72% (active) in the assay with MCF7 breast (100 µM); 99.9% with HCT-116 colon. The growth in the assay with HCC-2998 colon is 98.1%; in the assay on KM12 colon, 109%.

Regarding `CC(CN1CCCCC1)NC(=O)c1scnc1-c1ccccc1` (centres undefined), the growth is 98.7% with T-47D breast; 101% in the assay with MDA-MB-435 melanoma; 106% in the assay on SW-620 colon; 103% in the assay on MCF7 breast (10 µM unless noted); 93.8% with HCT-116 colon; 96.8% in the assay with HCC-2998 colon. Further, the growth with KM12 colon was 106%.

In the case of `CC(C)NC(=O)OCc1c(COC(=O)NC(C)C)c(-c2ccc(Cl)c(Cl)c2)n2c1SCC2`, the growth was 21.7% in the assay with BT-549 breast; 67.2% in the assay on MDA-MB-435 melanoma; 44.8% in the assay with SW-620 colon; 32.2% in the assay on MCF7 breast (10 µM unless noted); 29.9% in the assay on HCT-116 colon; 72.8% in the assay with HCC-2998 colon. Further, in the assay with KM12 colon, the growth is 77.6%.

For `O/N=C/c1ccc(O)cc1O`, the growth in the assay with BT-549 breast was 103%; in the assay on MDA-MB-435 melanoma it was 107%; in the assay on SW-620 colon, 102%; with MCF7 breast (10 µM unless noted), 98.6%; in the assay on HCT-116 colon, 114%; in the assay with HCC-2998 colon, 105%. For the same compound, the growth in the assay with KM12 colon is 99%.

For `O=S(=O)(O)CC(O)CN1CCN(CCO)CC1` (centres undefined), the growth in the assay with BT-549 breast is 99.3%; with MDA-MB-435 melanoma it was 113%; in the assay with SW-620 colon, 105%; in the assay on MCF7 breast (10 µM unless noted), 96%; in the assay on HCT-116 colon, 101%; in the assay on HCC-2998 colon, 89.4%. For the same compound, the growth in the assay on KM12 colon is 107%.

As for `Cc1cc2nc(CC(=O)c3ccccc3)c(=O)[nH]c2cc1C`, the growth is 89.6% in the assay on BT-549 breast; 106% in the assay on MDA-MB-435 melanoma; 94.3% with SW-620 colon; 78.1% in the assay with MCF7 breast (10 µM unless noted); 80.3% in the assay with HCT-116 colon; 110% in the assay on HCC-2998 colon. For the same compound, the growth with KM12 colon is 100%.

For `Cc1ccc(N)cc1[N+](=O)[O-]`, the growth was 97.9% in the assay on BT-549 breast; 119% with MDA-MB-435 melanoma; 100% with SW-620 colon; 76.4% in the assay on MCF7 breast (10 µM unless noted); 101% with HCT-116 colon; 92.5% with HCC-2998 colon. For the same compound, the growth in the assay on KM12 colon was 105%.

With `COC(=O)c1[nH]c(=O)c(C#N)c(C(=O)OC)c1C(=O)c1ccccc1`, the growth in the assay on BT-549 breast is 110%; with MDA-MB-435 melanoma, 99.9%; in the assay with SW-620 colon, 102%; with MCF7 breast (10 µM unless noted), 68.9%; with HCT-116 colon, 99.3%; in the assay with HCC-2998 colon, 113%. The growth with KM12 colon is 102%.

Turning to `CC1(C(=O)O)NC(C(=O)O)Cc2c1[nH]c1ccccc21` (centres undefined), the growth is 119% with BT-549 breast; 94.6% in the assay with MDA-MB-435 melanoma; 97.8% with SW-620 colon; 98% in the assay on MCF7 breast (10 µM unless noted); 92.6% in the assay with HCT-116 colon; 104% in the assay with HCC-2998 colon. Also, the growth in the assay with KM12 colon was 103%.

In the case of `Nc1nc2c(c(-c3nc(N)nc4c3CCc3ccccc3-4)n1)CCc1ccccc1-2`, the growth in the assay on BT-549 breast was 109%; in the assay with MDA-MB-435 melanoma, 109%; with SW-620 colon it was 101%; with MCF7 breast (10 µM unless noted) it was 95.4%; in the assay on HCT-116 colon, 105%; with HCC-2998 colon it was 114%. In addition, the growth in the assay on KM12 colon is 105%.

Take `Cc1cc(NC(=O)CSCC(=O)O)no1`: the growth in the assay on BT-549 breast is 98.7%; with MDA-MB-435 melanoma it was 105%; with SW-620 colon it was 102%; with MCF7 breast (10 µM unless noted), 91.9%; in the assay on HCT-116 colon, 101%; with HCC-2998 colon, 113%. Besides, the growth in the assay on KM12 colon is 107%.

Regarding `COC(=O)c1cc(-c2ccc(Cl)c(Cl)c2)[nH]c(=O)c1C#N`, the growth in the assay with BT-549 breast was 104%; in the assay with MDA-MB-435 melanoma, 104%; in the assay with SW-620 colon, 99.1%; with MCF7 breast (10 µM unless noted) it was 89.1%; in the assay on HCT-116 colon it was 97.2%; with HCC-2998 colon, 117%. For the same compound, the growth in the assay with KM12 colon was 109%.

For `O=C1NC(=O)C2C(=O)NC(=O)C1C21CCc2ccccc21` (centres undefined), the growth in the assay with BT-549 breast was 106%; with MDA-MB-435 melanoma it was 112%; with SW-620 colon, 101%; in the assay on MCF7 breast (10 µM unless noted), 93.1%; in the assay with HCT-116 colon, 96.7%; in the assay on HCC-2998 colon, 115%. In the assay on KM12 colon, the growth was 105%.

Regarding `COCCCNC(=O)c1nnn2c1nc(N)c1cc(Cl)ccc12`, the growth with BT-549 breast was 79.2%; with MDA-MB-435 melanoma, 10.9%; in the assay with SW-620 colon, 81%; in the assay with MCF7 breast (10 µM unless noted), 73.4%; in the assay on HCT-116 colon, 77.6%; in the assay on HCC-2998 colon, 89.4%. In the assay on KM12 colon, the growth was 50.2%.

`CCS(=O)(=O)c1cc(=O)[nH]c(=O)[nH]1`: the growth is 115% in the assay on BT-549 breast; 86.7% with MDA-MB-435 melanoma; 112% in the assay on SW-620 colon; 106% in the assay with MCF7 breast (10 µM unless noted); 104% in the assay on HCT-116 colon; 116% in the assay with HCC-2998 colon. For the same compound, the growth with KM12 colon is 107%.

For the compound `CC(=O)NCc1cc(C)c(C)cc1C`, the growth in the assay with BT-549 breast is 100%; with MDA-MB-435 melanoma, 114%; in the assay with SW-620 colon, 107%; in the assay with MCF7 breast (10 µM unless noted), 97.4%; in the assay on HCT-116 colon, 101%; with HCC-2998 colon, 115%. In addition, the growth with KM12 colon is 95.7%.

With `O=[N+]([O-])c1ccc(-c2noc(-c3cccs3)n2)cc1`, the growth is 78.3% in the assay with BT-549 breast; 94.2% with MDA-MB-435 melanoma; 90.4% in the assay on SW-620 colon; 63.2% with MCF7 breast (10 µM unless noted); 47.5% in the assay with HCT-116 colon; 99.9% with HCC-2998 colon. The growth with KM12 colon was 88.5%.

Turning to `COc1ccc(-c2cc(-c3cc(-c4ccc(OC)cc4)nc(N)n3)nc(N)n2)cc1`, the growth in the assay with BT-549 breast was 95.2%; in the assay with MDA-MB-435 melanoma it was 97.5%; in the assay on SW-620 colon, 97.5%; in the assay with MCF7 breast (10 µM unless noted), 91.2%; in the assay with HCT-116 colon, 103%; in the assay with HCC-2998 colon it was 112%. The growth in the assay on KM12 colon is 101%.

As to `c1c(-c2cc(C3CC3)[nH]n2)n[nH]c1C1CC1`, the growth with BT-549 breast is 94%; with MDA-MB-435 melanoma, 109%; in the assay with SW-620 colon, 102%; with MCF7 breast (10 µM unless noted), 92.8%; with HCT-116 colon, 83.6%; in the assay on HCC-2998 colon, 102%. Moreover, the growth with KM12 colon was 109%.
